# Experimental data: ChEMBL document CHEMBL1157539, “Thousands of chemical starting points for antimalarial lead identification” (Nature, 2010)
# Tests used:
# Type in all cases: functional
# Plasmodium falciparum [1] = assay: GSK_TCMDC: Inhibition of Plasmodium falciparum 3D7 in whole red blood cells, using parasite LDH activity as an index of growth. Test compounds present at 2uM
# Plasmodium falciparum [2] = assay: GSK_TCMDC: Inhibition of Plasmodium falciparum Dd2 in whole red blood cells, using parasite LDH activity as an index of growth. Test compounds present at 2uM
# HepG2 = assay: GSK_TCMDC: Percent inhibition of human HepG2 cell line. Test compounds present at 10uM.
smiles,measurement,setting,value
O=C(Nc1ccc(Cl)cc1)Nc1ccc2c(c1)N1CCN=C1S2,Inhibition,Plasmodium falciparum [1],99%
same,Inhibition,Plasmodium falciparum [2],100%
same,Inhibition,HepG2,15%
CCc1ccc(C2CCN(CCCCNC(=O)c3ccc(-c4ccc(C(F)(F)F)cc4)cc3)CC2)c(OCCO)c1.Cl,Inhibition,Plasmodium falciparum [1],100%
same,Inhibition,Plasmodium falciparum [2],69%
same,Inhibition,HepG2,82%
CCCCCN1CCC(NS(=O)(=O)c2cccc(C(=O)Nc3ccc(C(F)(F)F)cc3)c2)C1.O=C(O)C(F)(F)F (configuration not stated),Inhibition,Plasmodium falciparum [1],95%
same,Inhibition,Plasmodium falciparum [2],5%
same,Inhibition,HepG2,45%
COc1ccc(Nc2nc(NC3CCCC3)cc(-c3ccc(OC)cc3)n2)cc1,Inhibition,Plasmodium falciparum [1],86%
same,Inhibition,Plasmodium falciparum [2],15%
same,Inhibition,HepG2,12%
Cc1nc(O)c2c(ccc3ccc(CN(C)c4ccc(C(=O)N[C@@H](CCC(=O)O)C(=O)O)cc4)cc32)n1,Inhibition,Plasmodium falciparum [1],95%
same,Inhibition,Plasmodium falciparum [2],27%
same,Inhibition,HepG2,42%
COc1cc(Cc2cnc(N)nc2N)ccc1OCc1ccc(-c2csnn2)cc1,Inhibition,Plasmodium falciparum [1],97%
same,Inhibition,Plasmodium falciparum [2],0%
same,Inhibition,HepG2,33%
Cc1ccc(CNc2cc(C(F)(F)F)nc(-c3ccc(S(C)(=O)=O)cc3)n2)cc1,Inhibition,Plasmodium falciparum [1],89%
same,Inhibition,Plasmodium falciparum [2],72%
same,Inhibition,HepG2,2%
CC(C)CNC(=O)c1cncc(-c2ccc(CN(C)C3CCN(C)CC3)cc2)c1.O=C(O)C(F)(F)F,Inhibition,Plasmodium falciparum [1],100%
same,Inhibition,Plasmodium falciparum [2],84%
same,Inhibition,HepG2,15%
Cn1nc(-c2cccc(CNCCc3cccs3)c2)c2cnc(NC3CCCC3)nc21,Inhibition,Plasmodium falciparum [1],97%
same,Inhibition,Plasmodium falciparum [2],0%
same,Inhibition,HepG2,8%
O=C(Nc1ccccc1)N(Cc1cccc(-c2ccc(CNCc3ccc4c(c3)OCO4)cc2)c1)C1CCN(Cc2ccccc2)CC1.O=C(O)C(F)(F)F,Inhibition,Plasmodium falciparum [1],100%
same,Inhibition,Plasmodium falciparum [2],82%
same,Inhibition,HepG2,27%
CC(C)NC[C@@H](O)[C@H](Cc1ccccc1)NC(=O)c1cc2c3c(c1)c(C(C)C)cn3CCS(=O)(=O)N2C.O=CO,Inhibition,Plasmodium falciparum [1],98%
same,Inhibition,Plasmodium falciparum [2],99%
same,Inhibition,HepG2,5%
CC1CCC(NCc2c(O)ccc3ccccc23)CC1.Cl (configuration not stated),Inhibition,Plasmodium falciparum [1],95%
same,Inhibition,Plasmodium falciparum [2],77%
same,Inhibition,HepG2,13%
COc1ccc(NC(=O)c2ccc(Br)c(C)c2)cc1N1CCN(Cc2ccccc2)CC1.O=C(O)C(=O)O,Inhibition,Plasmodium falciparum [1],95%
same,Inhibition,Plasmodium falciparum [2],3%
same,Inhibition,HepG2,0%
Cc1cc(-c2cccc(CNCc3ccc(F)cc3)c2)ccc1S(=O)(=O)NCCN1CCCC1.O=C(O)C(F)(F)F,Inhibition,Plasmodium falciparum [1],100%
same,Inhibition,Plasmodium falciparum [2],64%
same,Inhibition,HepG2,49%
C=Cc1ccccc1C1(O)CCN(CCCCNC(=O)c2ccc(-c3ccc(C#N)cc3)cc2)CC1,Inhibition,Plasmodium falciparum [1],88%
same,Inhibition,Plasmodium falciparum [2],64%
same,Inhibition,HepG2,27%
Cc1ccc(Cn2nc(Cl)c(N3CCNCC3)cc2=O)cc1NC(=O)Nc1ccc(-c2ccccc2)cc1.O=C(O)C(F)(F)F,Inhibition,Plasmodium falciparum [1],98%
same,Inhibition,Plasmodium falciparum [2],97%
same,Inhibition,HepG2,100%
COc1ccc2c(C)cc(NCCCN(C)C)nc2c1.O=C(O)C(=O)O,Inhibition,Plasmodium falciparum [1],95%
same,Inhibition,Plasmodium falciparum [2],19%
same,Inhibition,HepG2,10%
O=C(/C=C/c1ccc(Cl)c(Cl)c1)N1CCC(CN2CCC(c3c[nH]c4cnccc34)CC2)CC1,Inhibition,Plasmodium falciparum [1],100%
same,Inhibition,Plasmodium falciparum [2],100%
same,Inhibition,HepG2,39%
Cc1cnc2ccc(NS(=O)(=O)c3ccc4c(Cl)cccc4c3)cc2c1N1CCNCC1.Cl,Inhibition,Plasmodium falciparum [1],100%
same,Inhibition,Plasmodium falciparum [2],3%
same,Inhibition,HepG2,24%
O=C(Cn1c(SCc2cccc(F)c2F)cc(=O)c2ccccc21)N(CCc1c[nH]cn1)Cc1ccc(-c2ccc(C(F)(F)F)cc2)cc1,Inhibition,Plasmodium falciparum [1],100%
same,Inhibition,Plasmodium falciparum [2],72%
same,Inhibition,HepG2,18%
O=C(Nc1ccc(Oc2ccccc2)cc1)N[C@@H](Cc1ccc(O)cc1)C(=O)NC1CCN(Cc2ccc(O)c([N+](=O)[O-])c2)C1 (some centres not stated),Inhibition,Plasmodium falciparum [1],100%
same,Inhibition,Plasmodium falciparum [2],0%
same,Inhibition,HepG2,0%
Cc1cccc2nc(-c3cccc(-c4ccc(CNCCNC(=O)c5ccnn5C)cc4)c3)[nH]c12.O=C(O)C(F)(F)F,Inhibition,Plasmodium falciparum [1],100%
same,Inhibition,Plasmodium falciparum [2],100%
same,Inhibition,HepG2,21%
Cc1cccc2nc(-c3cccc(-c4ccc(NC(=O)c5cnccc5C(F)(F)F)cc4)c3)[nH]c12,Inhibition,Plasmodium falciparum [1],100%
same,Inhibition,Plasmodium falciparum [2],37%
same,Inhibition,HepG2,60%
O=C(Nc1ccc(-c2ccccc2)cc1)Nc1cccc(Cn2nc(Cl)c(N3CCCNCC3)cc2=O)c1.O=C(O)C(F)(F)F,Inhibition,Plasmodium falciparum [1],100%
same,Inhibition,Plasmodium falciparum [2],37%
same,Inhibition,HepG2,13%
CSc1cccc(NC(=O)c2cc3ccccc3oc2=O)c1,Inhibition,Plasmodium falciparum [1],92%
same,Inhibition,Plasmodium falciparum [2],75%
same,Inhibition,HepG2,0%
O=C(/C=C/c1ccccc1Cl)Nc1ccc(Br)c(OCCN2CCN(CCN3CCCC3)CC2)c1.O=C(O)C(=O)O,Inhibition,Plasmodium falciparum [1],99%
same,Inhibition,Plasmodium falciparum [2],89%
same,Inhibition,HepG2,26%
COc1ccccc1N1CCN(c2cccc(F)c2C#N)CC1,Inhibition,Plasmodium falciparum [1],85%
same,Inhibition,Plasmodium falciparum [2],59%
same,Inhibition,HepG2,0%
Cc1cc(F)ccc1-c1nc(Nc2ccncc2)c2ccn(C)c2n1,Inhibition,Plasmodium falciparum [1],89%
same,Inhibition,Plasmodium falciparum [2],8%
same,Inhibition,HepG2,9%
Cc1cnc(C(=O)Nc2ccc3c(c2)CCCN(Cc2c[nH]c4cnccc24)C3)cn1.O=CO,Inhibition,Plasmodium falciparum [1],92%
same,Inhibition,Plasmodium falciparum [2],20%
same,Inhibition,HepG2,0%
Cc1cccc(CCCNC(=O)CN(c2cccc(C(F)(F)F)c2)S(=O)(=O)c2ccc(C(F)(F)F)cc2)c1,Inhibition,Plasmodium falciparum [1],96%
same,Inhibition,Plasmodium falciparum [2],94%
same,Inhibition,HepG2,9%
Cc1cc2nc(-c3ccc(/C=C/C(=O)NCc4ccc(Cl)c(Cl)c4)cc3)[nH]c2cc1C,Inhibition,Plasmodium falciparum [1],98%
same,Inhibition,Plasmodium falciparum [2],83%
same,Inhibition,HepG2,32%
O=S(=O)(c1c(Cl)cc(Cl)cc1Cl)N1CCCCC(c2ccc(Cl)cc2)=N1,Inhibition,Plasmodium falciparum [1],95%
same,Inhibition,Plasmodium falciparum [2],93%
same,Inhibition,HepG2,11%
CN(C)CCOc1cccc(NC(=O)Nc2ccc(-c3ccccc3)cc2)c1.O=C(O)C(F)(F)F,Inhibition,Plasmodium falciparum [1],90%
same,Inhibition,Plasmodium falciparum [2],16%
same,Inhibition,HepG2,11%
COc1cc2nc(NCCc3ccccc3)nc(N(C)Cc3ccccc3)c2cc1OC,Inhibition,Plasmodium falciparum [1],96%
same,Inhibition,Plasmodium falciparum [2],58%
same,Inhibition,HepG2,31%
Cl.NCCCCc1c(-c2ccc(Cl)c(Cl)c2)[nH]c2ccc(Cl)cc12,Inhibition,Plasmodium falciparum [1],97%
same,Inhibition,Plasmodium falciparum [2],20%
same,Inhibition,HepG2,33%
Cc1cc(N[C@@H](Cc2ccccc2)C(=O)NC2CCCC2)nc(NCC2CCCCC2)n1.O=C(O)C(F)(F)F,Inhibition,Plasmodium falciparum [1],100%
same,Inhibition,Plasmodium falciparum [2],96%
same,Inhibition,HepG2,18%
CC1CCN(Cc2cccc(C(=O)NCc3ccc(F)c(-c4cccc(CN5CCN[C@@H](C)C5)c4)c3)c2)CC1.O=C(O)C(F)(F)F,Inhibition,Plasmodium falciparum [1],91%
same,Inhibition,Plasmodium falciparum [2],64%
same,Inhibition,HepG2,26%
COc1ccc(-c2cnc3[nH]cc(-c4ccc(C(=O)O)cc4)c3c2)cn1.O=C(O)C(F)(F)F,Inhibition,Plasmodium falciparum [1],95%
same,Inhibition,Plasmodium falciparum [2],99%
same,Inhibition,HepG2,35%
CCOC(=O)c1cc2c(CCN3C(=O)c4ccccc4C3=O)cn(C)c2cc1-c1ccncc1,Inhibition,Plasmodium falciparum [1],100%
same,Inhibition,Plasmodium falciparum [2],90%
same,Inhibition,HepG2,99%
CCCc1cc(OC)c(CC2c3cc(O)c(C)cc3CCN2C)cc1OC.Cl (configuration not stated),Inhibition,Plasmodium falciparum [1],99%
same,Inhibition,Plasmodium falciparum [2],89%
same,Inhibition,HepG2,32%
NS(=O)(=O)c1cccc(-c2ccc3c(O)ncnc3c2)c1,Inhibition,Plasmodium falciparum [1],99%
same,Inhibition,Plasmodium falciparum [2],100%
same,Inhibition,HepG2,6%
Cc1cccc(Nc2c(-c3cc(Br)ccc3O)nc3ncccn23)c1,Inhibition,Plasmodium falciparum [1],100%
same,Inhibition,Plasmodium falciparum [2],98%
same,Inhibition,HepG2,0%
CCCCN(CCCC)/C(=N/c1cccc(Cl)c1Cl)Nc1ccc(C#N)cc1O,Inhibition,Plasmodium falciparum [1],89%
same,Inhibition,Plasmodium falciparum [2],69%
same,Inhibition,HepG2,4%
COc1cc2c(cc1OC)CC(NCCCCCCNCCc1ccc(Cl)cc1)CC2.Cl (configuration not stated),Inhibition,Plasmodium falciparum [1],98%
same,Inhibition,Plasmodium falciparum [2],0%
same,Inhibition,HepG2,50%
Cn1ccnc1CCC(=O)Nc1ccc(Cl)cc1C(=O)Nc1ccc(Cl)cc1,Inhibition,Plasmodium falciparum [1],92%
same,Inhibition,Plasmodium falciparum [2],3%
same,Inhibition,HepG2,28%
CCCN1CCN(CCCNC(=O)c2cc3c(-c4ccc(Cl)cc4)nn(C)c3s2)CC1,Inhibition,Plasmodium falciparum [1],88%
same,Inhibition,Plasmodium falciparum [2],20%
same,Inhibition,HepG2,46%
O=C(Nc1ccc(N2CCCCC2)c(Cl)c1)c1ccco1,Inhibition,Plasmodium falciparum [1],96%
same,Inhibition,Plasmodium falciparum [2],95%
same,Inhibition,HepG2,0%
CCCCN1CC[C@@H](CCC(O)c2ccnc3ccc(OCCC(C)C)cc23)[C@@H](CC)C1.O=C(O)C(=O)O (some centres not stated),Inhibition,Plasmodium falciparum [1],94%
same,Inhibition,Plasmodium falciparum [2],90%
same,Inhibition,HepG2,22%
O=C(Nc1ccc(Cl)cc1F)N[C@H]1CCN(CCCCCNC(=O)C2CC2c2ccc(Cl)c(Cl)c2)C1 (some centres not stated),Inhibition,Plasmodium falciparum [1],87%
same,Inhibition,Plasmodium falciparum [2],0%
same,Inhibition,HepG2,29%
O=S(=O)(Nc1cccc(CCN2CCCCC2CCN2CCCC2)c1)c1ccc(-c2ccccc2)cc1 (configuration not stated),Inhibition,Plasmodium falciparum [1],99%
same,Inhibition,Plasmodium falciparum [2],5%
same,Inhibition,HepG2,31%
COc1ccc(CN(C)CCCc2ccc(NC(=O)c3cccc4c(O)c5ccccc5nc34)cc2)cc1OC,Inhibition,Plasmodium falciparum [1],99%
same,Inhibition,Plasmodium falciparum [2],54%
same,Inhibition,HepG2,77%
O=C(O)C(F)(F)F.O=C1COC(c2ccccc2)(c2ccccc2)CN1CC1CCN(Cc2ccc(O)cc2Cl)C1 (configuration not stated),Inhibition,Plasmodium falciparum [1],85%
same,Inhibition,Plasmodium falciparum [2],81%
same,Inhibition,HepG2,53%
CC(C)(CNC(=O)[C@@H]1CCCN(CCOc2ccc(F)c(F)c2)C1)c1nc(-c2ccc(Cl)c(O)c2)c(-c2ccncc2)[nH]1.Cl,Inhibition,Plasmodium falciparum [1],100%
same,Inhibition,Plasmodium falciparum [2],77%
same,Inhibition,HepG2,72%
COc1cccc(C=NNc2cc(C)nc3c(OC)cccc23)c1,Inhibition,Plasmodium falciparum [1],99%
same,Inhibition,Plasmodium falciparum [2],58%
same,Inhibition,HepG2,6%
OC1=C2C(=Nc3ccccc3SC2c2ccccc2)c2ccccc21 (configuration not stated),Inhibition,Plasmodium falciparum [1],86%
same,Inhibition,Plasmodium falciparum [2],94%
same,Inhibition,HepG2,5%
COc1ccc(NC(=O)[C@H](Cc2ccccc2)Nc2cc(C)nc(Nc3ccccc3)n2)cc1.O=C(O)C(F)(F)F,Inhibition,Plasmodium falciparum [1],100%
same,Inhibition,Plasmodium falciparum [2],92%
same,Inhibition,HepG2,0%
O=C(NCCCCN1CCC(c2ccc3c(c2OCc2ccncc2)CCCC3)CC1)c1ccc(-c2ccc(C(F)(F)F)cc2)cc1,Inhibition,Plasmodium falciparum [1],100%
same,Inhibition,Plasmodium falciparum [2],92%
same,Inhibition,HepG2,96%
N#Cc1ccc(N/C(=N\c2ccccc2Cl)NC2CCN(Cc3ccccc3)CC2)c(O)c1,Inhibition,Plasmodium falciparum [1],100%
same,Inhibition,Plasmodium falciparum [2],97%
same,Inhibition,HepG2,31%
COc1cc2nc(N3CC(C)N(C(=O)Cc4ccc(-c5ccccc5)cc4)C(C)C3)nc(N)c2cc1OC (configuration not stated),Inhibition,Plasmodium falciparum [1],100%
same,Inhibition,Plasmodium falciparum [2],12%
same,Inhibition,HepG2,26%
